Screens deposited in PubChem BioAssay by National Center for Advancing Translational Sciences (NCATS).
JMJD2A Tudor inh: inhibitors of human JMJD2A Tudor domain. O75164. AlphaScreen JMJD2A-Tudor / H3K4me3 peptide binding. Potency, µM (series often up to 114 µM), inactives show top-dose activity change, negative = inhibition, most hits filed as inhibitors. 4.4% of 390,000 active. AID 504339; also: potency is read from the fitted curve at half-maximal effect; % is scaled to controls: 0 for no effect and ±100 for the full control effect; nearly all actives have a fitted effect of over 50% in size
G9a block: inhibitors of human histone lysine methyltransferase G9a | Q96KQ7 | G9a H3K9 monomethylation, AlphaScreen, 2 h | Potency, µM (doses to about 102 µM), for inactives: top-dose activity, negative = inhibition, hits mostly inhibitors | 8.8% of 350,000 active | AID 504332; also: potency is read from the fitted curve at half-maximal effect; % is scaled to controls: 0 for no effect and ±100 for the full control effect; nearly all actives have a fitted effect of over 75% in size
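Methyltransferase reactions run at room temperature for 2 h (20 nM enzyme, 500 nM biotin-H3K9 peptide, 20 uM SAM) after a 15 min compound preincubation; product detected by AlphaScreen beads and anti-H3K9me1 antibody.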
HP1b binding inh: HP1-beta chromodomain-methylated histone interaction inhibition | P83916 | AlphaScreen HP1-beta / biotin-H3K9me3 peptide binding | Potency, µM (top dose mostly 114 µM), for the others: at the highest dose activity change, negative = inhibition, actives largely listed as inhibitors | 0.56% of 390,000 active | AID 540317; also: potency is read from the fitted curve at half-maximal effect; nearly all actives have a fitted effect of over 70% in size
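HP1-beta protein (50 nM final) preincubated 30 min at room temperature with biotinylated H3(1-18)K9me3 peptide (50 nM) in PBS pH 7.4, 0.01% Tween-20, then compound added for 30 min. AlphaScreen streptavidin donor/nickel chelate acceptor beads (10 ug/mL final), 30 min dark, luminescence read.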
Six1-Eya2 blk: Six1/Eya2 interaction inhibition; Q15475+O00167; activity change, % (test concentration not listed); AlphaScreen GST-Six1/His-Eya2 binding, biochemical; hits give low values; 0.56% of 360,000 active; in the data active = activity change below about -65%; inconclusive = mostly about -30% to -63%; also: % is scaled to controls: 0 for no effect and ±100 for the full control effect
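AlphaScreen with GST-Six1 and His-Eya2 (5X mix: 250 nM and 500 nM), glutathione donor and nickel acceptor beads; buffer 50 mM Tris pH 8.0, 300 mM NaCl, 1 mM TCEP; 1 h at 37 C in the dark.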
CtBP-E1A blk: blocks the CtBP interaction with E1A | AlphaScreen GST-E1A/His-CtBP binding, 1536-well; hits give low values | activity change, % (test concentration not listed) | 0.49% of 340,000 active | AID 651724; in the data active = activity change below about -65%; inconclusive = mostly about -30% to -63%; also: % is scaled to controls: 0 for no effect and ±100 for the full control effect
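Steps: dispense buffer (Tris pH 8.0, NaCl 300 mM, TCEP 1 mM, BSA, Tween 20); add 5X protein mix (GST-E1A, His-CtBP, 125 nM each); pin 23 nL compound; 2 h at 37 °C, dark; add 5X beads (50 ug/mL); 1 h; read.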
BAZ2B inh: blocks human BAZ2B; AlphaScreen BAZ2B-H3K14Ac peptide displacement; Potency, µM (highest dose often 114 µM), inactives show at the highest dose activity change, negative = inhibition, hits mostly inhibitors; 4.4% of 360,000 active; also: potency is read from the fitted curve at half-maximal effect; % is scaled to controls: 0 for no effect and ±100 for the full control effect; nearly all actives have a fitted effect of over 60% in size
Target sequence (Q9UIF8 whole entry, looked up): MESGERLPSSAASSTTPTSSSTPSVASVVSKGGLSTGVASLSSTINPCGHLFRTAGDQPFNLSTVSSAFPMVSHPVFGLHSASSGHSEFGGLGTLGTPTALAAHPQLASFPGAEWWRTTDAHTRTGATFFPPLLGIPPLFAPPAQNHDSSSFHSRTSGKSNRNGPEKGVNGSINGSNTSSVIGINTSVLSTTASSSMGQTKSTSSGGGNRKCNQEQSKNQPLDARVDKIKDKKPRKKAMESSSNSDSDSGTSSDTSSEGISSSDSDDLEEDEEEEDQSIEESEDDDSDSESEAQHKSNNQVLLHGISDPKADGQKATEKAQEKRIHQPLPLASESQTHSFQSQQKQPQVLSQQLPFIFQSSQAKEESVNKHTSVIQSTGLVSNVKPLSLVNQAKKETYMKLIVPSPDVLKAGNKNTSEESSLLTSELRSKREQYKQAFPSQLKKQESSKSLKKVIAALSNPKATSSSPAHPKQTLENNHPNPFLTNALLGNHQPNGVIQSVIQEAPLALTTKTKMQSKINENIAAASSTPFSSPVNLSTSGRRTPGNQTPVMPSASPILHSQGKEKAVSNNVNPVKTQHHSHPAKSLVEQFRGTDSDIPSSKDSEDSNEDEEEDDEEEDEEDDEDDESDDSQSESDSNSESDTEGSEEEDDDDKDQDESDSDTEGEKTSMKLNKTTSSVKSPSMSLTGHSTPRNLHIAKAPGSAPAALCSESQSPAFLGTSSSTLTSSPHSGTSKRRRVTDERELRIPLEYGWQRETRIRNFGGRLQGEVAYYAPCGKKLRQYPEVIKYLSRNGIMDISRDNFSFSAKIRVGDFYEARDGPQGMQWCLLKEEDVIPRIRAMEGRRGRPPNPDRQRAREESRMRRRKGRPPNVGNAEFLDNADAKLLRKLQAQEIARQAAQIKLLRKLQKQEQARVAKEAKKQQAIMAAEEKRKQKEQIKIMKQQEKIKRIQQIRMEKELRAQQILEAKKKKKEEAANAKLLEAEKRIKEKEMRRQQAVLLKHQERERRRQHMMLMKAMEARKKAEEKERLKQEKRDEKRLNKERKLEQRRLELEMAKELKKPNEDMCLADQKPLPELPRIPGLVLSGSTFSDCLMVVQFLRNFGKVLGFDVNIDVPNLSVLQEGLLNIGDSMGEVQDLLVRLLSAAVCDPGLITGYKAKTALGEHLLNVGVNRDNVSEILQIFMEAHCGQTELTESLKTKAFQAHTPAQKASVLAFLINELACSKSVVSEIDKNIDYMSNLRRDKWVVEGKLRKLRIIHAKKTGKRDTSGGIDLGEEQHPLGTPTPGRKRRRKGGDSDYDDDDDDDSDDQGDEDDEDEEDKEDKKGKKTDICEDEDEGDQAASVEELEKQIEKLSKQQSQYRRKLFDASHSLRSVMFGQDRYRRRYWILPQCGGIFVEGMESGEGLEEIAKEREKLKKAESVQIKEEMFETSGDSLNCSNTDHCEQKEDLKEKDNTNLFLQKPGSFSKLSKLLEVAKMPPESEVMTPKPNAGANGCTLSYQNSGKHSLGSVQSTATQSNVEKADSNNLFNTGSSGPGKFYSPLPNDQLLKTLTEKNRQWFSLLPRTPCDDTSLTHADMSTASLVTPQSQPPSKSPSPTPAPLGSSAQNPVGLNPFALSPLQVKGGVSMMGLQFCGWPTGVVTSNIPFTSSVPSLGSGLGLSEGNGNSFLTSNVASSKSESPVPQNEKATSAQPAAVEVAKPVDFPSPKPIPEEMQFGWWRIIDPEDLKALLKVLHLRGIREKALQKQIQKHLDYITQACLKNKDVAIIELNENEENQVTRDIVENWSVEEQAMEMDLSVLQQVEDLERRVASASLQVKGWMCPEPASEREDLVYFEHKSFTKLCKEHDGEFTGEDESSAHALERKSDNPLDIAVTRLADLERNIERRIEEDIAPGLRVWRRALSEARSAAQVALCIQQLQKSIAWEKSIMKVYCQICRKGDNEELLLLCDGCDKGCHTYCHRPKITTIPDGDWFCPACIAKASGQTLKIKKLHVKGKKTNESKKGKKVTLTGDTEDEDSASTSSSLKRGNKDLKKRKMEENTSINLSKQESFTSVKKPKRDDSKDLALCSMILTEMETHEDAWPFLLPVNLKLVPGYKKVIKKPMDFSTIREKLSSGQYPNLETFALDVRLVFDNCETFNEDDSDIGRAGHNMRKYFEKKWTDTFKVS
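BAZ2B (50 nM) with biotin-H3(5-23)K14Ac peptide (50 nM) in PBS pH 7.4, 0.01% Tween-20, preformed 30 min, then compound 30 min at room temperature; top concentration 110uM. AlphaScreen streptavidin donor/nickel chelate acceptor beads (10 ug/mL final), 20 min dark, signal read.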
Numbers without * were called inactive; ? = inconclusive; · = no result given; [ ] = remark or other dose. Shown are actives, neighbours in structure and some others; about 10% of the full set was active somewhere. Unless noted, calls follow the shape of the dose curve; as a rule, active = well fitted inhibition curve with a large enough effect; inconclusive = small, poorly fitted or top-dose-only effect; inactive = no such curve, though single readings can be large or run the other way.

SMILES	JMJD2A Tudor inh	G9a block	HP1b binding inh	Six1-Eya2 blk	CtBP-E1A blk	BAZ2B inh
COc1ccc(OC)c(CCNC(=O)c2cc3c(=O)n(C)c4ccccc4c3n2C)c1	-19%	-38%[59 µM]	12%	·	·	?
CCOC(=O)N/N=C\C=C\c1ccco1	-16%	?	29%	-8	4	-23%
COc1ccc(C(CC(=O)N2CCCC2)c2c(OC)cc(OC)c3ccc(=O)oc23)cc1 (stereo not drawn)	-11%	4%[59 µM]	24%	2	4	-14%
Cc1cc(C)n2ncc(C(=O)NC(C)C)c2n1	-16%	·	·	·	·	·
CC1=CCC2C(=O)N(c3nc4ccccc4n3C)C(=O)C2C1 (stereo not drawn)	56µM*	-5%[59 µM]	0%	-11	5	?
CCC(C)(Oc1ccc(C2(c3ccc(OC(C)(CC)C(=O)O)cc3)CCCCC2)cc1)C(=O)O (stereo not drawn)	·	-5%[12.7 µM]	·	·	·	·
CCOc1ccc(NC(=O)c2c(NCc3ccc(C)o3)sc3c2CCCCC3)cc1	?	5.6µM*	8%	·	·	-22%
Cc1[nH][nH]c(=O)c1C(c1c(C)[nH][nH]c1=O)c1cn(Cc2ccccc2Cl)c2ccccc12	?	14µM*	?	-13	-2	?
O=C(CSc1nc2ccccc2[nH]1)N1CCN(S(=O)(=O)c2ccc(Cl)cc2)CC1	-10%	35µM*	42%	-9	4	1%
Cc1ccc(OCC(=O)NCCO)c(Br)c1	-14%	-32%	21%	20	7	4%
Cc1ccc(NS(=O)(=O)c2ccc(Br)s2)nc1	-20%	40µM*	-14%	-2	2	-31%
COc1ccc(Sc2ccc(/C=C3\C(=O)NN(c4ccccc4)C3=O)o2)cc1	?	10µM*	-26%	-10	8	8.9µM*
C=CC(C)=C[C@@]1(C)SC(=O)C(C)=C1O	·	34%[59 µM]	·	·	·	·
Cc1noc(C)c1C(=O)Nc1cccc(S(=O)(=O)N2CCCCC2)c1	0%	2%[59 µM]	32%	-3	-2	-4%
COc1ccc(C(=O)NNc2ccccc2)cc1	-3%	8.9µM*	13%	-2	6	?
CC12CCC(=O)N1C(C(=O)O)Cc1c2[nH]c2ccccc12 (stereo not drawn)	79µM*	?	29%	3	7	-35%
O=C(c1ccccc1)N1N=C(c2ccco2)CC1c1cccs1 (stereo not drawn)	35µM*	·	?	-1	-3	?
CCCCCOc1ccc(NC(=O)Cn2c(-c3cncs3)nc3ccccc32)cc1	-25%	3%[59 µM]	39%	·	·	-31%
COc1cc(C(c2c(C)[nH][nH]c2=O)c2c(C)[nH][nH]c2=O)ccc1OS(=O)(=O)c1ccccc1	-32%	22µM*	10%	-8	-21	-26%
Cc1ccn2c(Nc3ccc4c(c3)OCCO4)c(-c3ccc(Cl)s3)nc2c1	?	?	?	·	·	-31%
COC(=O)c1ccc(N/C(C)=C/C(=O)c2ccc(C)o2)cc1	89µM*	4%[12.7 µM]	-16%	8	4	-36%
COc1ccc(Cl)cc1NC(=O)NC(C)C	3%	?	63%	1	·	-20%
COc1ccc(-c2nc3c4ccccc4n(CC(=O)Nc4cc(F)ccc4F)c(=O)n3n2)cc1	-15%	-16%[59 µM]	25%	·	·	-7%
Cc1ccc(C)c(NC(=O)Cn2nnc(C(=O)NCCc3ccccc3)c2N)c1	-35%	?	13%	·	·	4%[57.1 µM]
Cc1onc(-c2ccccc2)c1C(=O)NCc1ccc2c(c1)OCO2	-7%	?	35%	0	8	?
SMILES	JMJD2A Tudor inh	G9a block	HP1b binding inh	Six1-Eya2 blk	CtBP-E1A blk	BAZ2B inh
COc1cc(C(c2c(C)[nH][nH]c2=O)c2c(C)[nH][nH]c2=O)cc(Cl)c1O	5%	45µM*	21%	-4	·	?
O=C(c1ccc2c(c1)N(Cc1ccc(F)cc1)C(=O)c1ccccc1S2=O)N1CCC(Cc2ccccc2)CC1 (stereo not drawn)	-18%	?	21%	·	·	-22%
CCOc1ccc(CCNC(=O)c2nnc(Cc3cc(OC)c(OC)c(OC)c3)o2)cc1OCC	-13%	-32%[59 µM]	-11%	·	·	-11%
O=C(CCCN1C(=O)/C(=C\c2ccccc2)SC1=S)Nc1ccc(C(=O)O)cc1	?	?	-23%	-16	-27	-26%
COc1ccc(NC(=O)CSc2ncc3c(n2)-c2cc(Cl)ccc2N(Cc2ccccc2F)S3(=O)=O)cc1	-2%	3%[59 µM]	24%	·	·	1%
Cc1cccc2cc(C#N)c(SCC(=O)NNC(=O)Cc3ccccc3)nc12	-10%	18%	31%	6	2	6%
CCc1cccc(CC)c1NC(=S)NCCc1c(C)[nH]c2ccccc12	45µM*	45µM*	-16%	-22	-23	32µM*
COc1ccc(NC(=O)COc2cccc3c2CCN(Cc2cccnc2)C3=O)c(OC)c1	-25%	41%	6%	-75*	-82*	-12%
CCOc1ccccc1NC(=O)C(NCCc1ccc(OC)cc1)c1ccccc1 (stereo not drawn)	24%	·	83%	3	2	50µM*
O=C(Cn1cnc2nc3c(cc2c1=O)CCCC3)Nc1ccc(F)cc1Cl	-20%	6%[59 µM]	17%[57 µM]	·	·	0%
COC(=O)c1ccc(C2c3c(oc4ccccc4c3=O)C(=O)N2CCCN2CCOCC2)cc1 (stereo not drawn)	-12%	35µM*	46%	-2	4	-3%
CN1CCN(S(=O)(=O)c2cccc(C(=O)Nc3sccc3C(N)=O)c2)CC1	-34%	?	-3%	-77*	-80*	-39%
COc1ccc(CNc2ncc(-c3ccccc3)n2C)c2ccccc12	18µM*	·	?	-20	-7	50µM*
COc1ccc(-c2cn3c(n2)sc2cc(C(=O)NCC(C)c4ccccc4)ccc23)cc1 (stereo not drawn)	-6%	-4%[59 µM]	37%	·	·	-17%
Cn1c(=O)c2c(nc(CN3CCc4ccccc4C3)n2Cc2cccc(Cl)c2)n(C)c1=O	-27%	8.9µM*	43%	-5	0	-1%
COc1ccc2c(c1)c1c(c(=O)n(CCc3ccccc3)c(=O)n1Cc1ccc(Cl)cc1)n2C	11%	5%[59 µM]	36%	·	·	-2%
Cc1c(CN(C)C)c2c(n1Cc1ccccc1)C(=O)c1ccccc1-2	50µM*	?	?	?	?	50µM*
COc1ccc2c(c1)OC(=O)CC2c1ccc2c(c1)OCO2 (stereo not drawn)	·	-1%	·	·	·	·
COC(=O)c1nc(NC2=NCCCCC2)n[nH]1	79µM*	?	-15%	1	1	1%
CCn1nc(C(=O)Nc2nc(-c3ccccn3)cs2)c2ccccc2c1=O	-28%	-8%[12.7 µM]	15%	?	·	0%
Cc1cccc(OCc2nnc(-c3ccccc3)o2)c1	82%	18%[59 µM]	115%	·	·	96%
NC(=O)CC(NC(=O)c1cccc(Br)c1)c1ccc(N2CCC(N3CCCCC3)CC2)c([N+](=O)[O-])c1 (stereo not drawn)	-3%	45µM*	34%	0	4	-37%
COCCn1nnnc1C(c1ccc2ncccc2c1)N1CCc2ccccc21 (stereo not drawn)	-23%	50µM*	11%	-9	3	-36%
